About 3,700 (7%) of roughly 53,000 sequences were called active. This is one part of a sample in which actives are shown more often than they occur.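 The calls were made as follows: active = gene knockdowns whose robust z-score for IL-1 alpha signal is at least 2 or at most -2, so actives lie on both sides; inactive = the rest.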

This passage reports z-score results from PubChem BioAssay AID1508600 (Functional Genomics Laboratory (NCATS/FGL), 2020).

This test can be described thus: Components of the Cytosolic LPS Sensing Pathway: Gene Identification via Genome-wide siRNA Screen.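 Also: robust z of the log signal after scaling to non-targeting control siRNA wells of the plate.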 The note with it: RAW264.7 macrophages, IL-1a HTRF, actives lie on both sides, screened at 100 nM (by protocol), cells primed 5 h with Pam3CSK4 first. A digest of the protocol:
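IL-1a HTRF of supernatants after 24 hour LipidA transfection of Pam3CSK4-primed (5 hours) RAW264.7 cells, 48h post-siRNA transfection (100 nM). Scores: percent of plate negative-control median, then log-based robust z-score.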
Regarding “GGACAGAGAACAAAUGACCTT against 4931417E11Rik”, the z-score is -1.91 (inactive).

As for GCACCUAGAUUGAUCAUAGTT against Olfr1183, the z-score is -0.894 (inactive).

On to GGCAUGAAUAUGCAUUUAGTT against Arrdc3, for which the z-score was -3.65 (active).

Consider GGAUAACCUAUCGAAUCUCTT against Dsg4, for which the z-score is 1.26 (inactive).

CGCAUGUUCAUAGGACUGCTT against Olfr1420: the z-score was 0.453 (inactive).

As for “GGAGAUAAAGAGGAACAUUTT against AI504432”, the z-score was 1.01 (inactive).

As to CGAUUGGUUGUUGUAGACATT against Abhd11, the z-score was -2.56 (active).

For the sequence GGAGUUUGAAGACUUUUUGTT against Pstpip2, the z-score is 0.24 (inactive).

As to CGAAACCAACAGUUAGAAGTT against Cby1, the z-score is 0.71 (inactive).

For the sequence GCAGAAAAGGUCUACGUGCTT against Azgp1, the z-score is 1.8 (inactive).

Consider AAGGACGAUCCUGAUUUCATT against Gm5431, for which the z-score is 0.828 (inactive).

Take GGAGUUGCCUCUGAAGACCTT against Ccm2l: the z-score is 0.797 (inactive).

For GGAUUUCUACCAGCUCGUGTT against Pop5, the z-score is 1.62 (inactive).

Consider CCUUUAACUUUCUCCUACCTT against Nfkbid, for which the z-score is 3.45 (active).

In the case of GCUAAUAUGCCACUGCCCGTT against Pls3, the z-score was 1.55 (inactive).

For GCUCCCAAGUUUACCCAGCTT against Mybphl, the z-score is 0.505 (inactive).

As for CCUGAUGGGUUACCUAUGCTT against Col25a1, the z-score is -0.379 (inactive).

As for GGUACAGCUUAUGGAUUAATT against Pdgfra, the z-score is -0.193 (inactive).

For the sequence CGCUCGUUACCUAAAGCAGTT against Nwd1, the z-score was -2.78 (active).

In the case of GCUUUUCACAUGAUGUGUUTT against Klrb1a, the z-score was -0.5 (inactive).

On to GGUCCAGCUCAUGAAACUUTT against Sik1, for which the z-score is 0.147 (inactive).

Consider GUGAACAACAUCCAAGCGATT against Dhrs7c, for which the z-score is 0.183 (inactive).

Take CCAGUUCUUAACAUUGUGUTT against Syap1: the z-score was -1.13 (inactive).

In the case of GGUGUGGCUGUUCUGAUGATT against Olfr771, the z-score is 0.322 (inactive).

On to GGAUGCACUCAAGAAUUACTT against Ccdc65, for which the z-score was 2.11 (active).

Take GGAGCUGUCUAAUCAUAAUTT against Clasp2: the z-score was -0.109 (inactive).

As for GCUACAGGUCAAUGUCGUGTT against Tcte2, the z-score was -1.61 (inactive).

Regarding GUAUUGUCAUCAUCAUUUCTT against Olfr910, the z-score is 0.115 (inactive).

On to GGGUGCAGUGGAGUCUAUUTT against Smc1a, for which the z-score is -1.31 (inactive).
